In the supplement of paper PMC12645437, “Orthogonal IMiD-Degron Pairs Induce Selective Protein Degradation in Cells” (ACS Chemical Biology, 2025):
Over roughly 8,300 sequences, “log2 fold change of degron read counts, EGFP-low vs EGFP+ sorted cells (limma voom), compound-induced degradation” has its median near -1.1; the highest 2% begin near 3.2. For the sample, the highest values were picked, then their nearest neighbours and some sequences at random.

T1: CRBN, Q96SW2
T1 chain: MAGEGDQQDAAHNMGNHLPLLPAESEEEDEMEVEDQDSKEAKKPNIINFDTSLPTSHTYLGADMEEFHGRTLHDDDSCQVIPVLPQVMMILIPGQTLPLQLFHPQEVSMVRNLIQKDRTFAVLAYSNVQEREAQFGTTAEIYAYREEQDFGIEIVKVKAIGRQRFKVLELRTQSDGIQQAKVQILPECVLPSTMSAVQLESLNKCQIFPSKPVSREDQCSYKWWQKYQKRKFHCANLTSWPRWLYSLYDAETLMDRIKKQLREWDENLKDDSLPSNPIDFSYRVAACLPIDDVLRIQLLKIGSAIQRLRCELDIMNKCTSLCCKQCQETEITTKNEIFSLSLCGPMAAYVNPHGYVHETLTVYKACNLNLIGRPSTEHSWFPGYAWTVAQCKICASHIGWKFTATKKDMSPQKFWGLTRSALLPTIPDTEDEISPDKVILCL

B1: 46F_47F_49D_50Q_52G_53A_54E_55F_67L_, Q9UKT9 (peptide)
chain: FFCDQCGAEFTQKGNLLRHIKL
B2: 46F_47A_49P_50V_52G_53A_54F_55F_67L_, Q9UKT9 (peptide)
chain: FACPVCGAFFTQKGNLLRHIKL
B3: 46F_47E_49P_50I_52G_53H_54E_55F_67L_, Q9UKT9 (peptide)
chain: FECPICGHEFTQKGNLLRHIKL
B4: 46F_47L_49E_50I_52G_53R_54R_55F_67L_, Q9UKT9 (peptide)
chain: FLCEICGRRFTQKGNLLRHIKL
B5: 46F_47L_49N_50V_52G_53A_54S_55F_67L_, Q9UKT9 (peptide)
chain: FLCNVCGASFTQKGNLLRHIKL
B6: 46F_47F_49P_50I_52G_53H_54E_55F_67L_, Q9UKT9 (peptide)
chain: FFCPICGHEFTQKGNLLRHIKL
B7: 46F_47M_49N_50V_52G_53A_54M_55F_67L_, Q9UKT9 (peptide)
chain: FMCNVCGAMFTQKGNLLRHIKL
B8: 46F_47T_49N_50V_52G_53A_54L_55F_67L_, Q9UKT9 (peptide)
chain: FTCNVCGALFTQKGNLLRHIKL

Target: T1, CRBN, Q96SW2
Experiment: log2 fold change of degron read counts, EGFP-low vs EGFP+ sorted cells (limma voom), compound-induced degradation; higher = more compound-induced degradation of the degron-EGFP fusion; degrons are variants of IKZF1/3 zinc finger 2; compound dose not given here
Conditions: Jurkat, 18 h
[1] = compound: compound 19 (5-tert-butyl-thalidomide)
[2] = compound: compound 22 (5-morpholino-thalidomide)
[3] = compound: compound 33 (diphenyl IMiD analogue)
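Further: pooled lentiviral library of zinc finger degron-EGFP fusions in mCherry-positive Jurkat cells, FACS-sorted after compound exposure, with degron abundance counted by next-generation sequencing.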

Row | Sequence | log2 fold change of degron read counts [1] | log2 fold change of degron read counts [2] | log2 fold change of degron read counts [3] | log2 fold change of degron read counts (compound: thalidomide)
1 | B1 | -0.653 | -1.5 | -2.48 | -2.75
2 | B2 | 1.92 | -0.0365 | 0.632 | -0.719
3 | B3 | -3.46 | -3.29 | -1.58 | -1.82
4 | B4 | -1.65 | -2.28 | -1.89 | -0.0712
5 | B5 | -1.47 | -1.87 | -0.611 | -0.827
6 | B6 | -1.46 | -1.37 | -1.31 | -1.41
7 | B7 | -2.09 | -2.13 | 0.122 | -1.26
8 | B8 | -2.25 | -1.98 | -0.325 | -1.1
